± gives the standard deviation of the averaged measurements.
What was measured:
Experiment in all cases: cell viability (% of vehicle); higher = less cytotoxic
HCI01 [1] = cells of a triple-negative basal-like breast cancer xenograft; conditions: 10 µM; 72 h
HCI03 = cells of an ER-positive luminal breast cancer xenograft; conditions: 10 µM; 72 h
HCI09 = cells of a triple-negative luminal androgen receptor type breast cancer xenograft; conditions: 10 µM; 72 h
HCI11 = cells of an ER-positive luminal breast cancer xenograft; conditions: 10 µM; 72 h
HCI13 = cells of an ER-positive luminal breast cancer xenograft; conditions: 10 µM; 72 h
HCI16 = cells of a triple-negative basal-like breast cancer xenograft; conditions: 10 µM; 72 h
UCD52 [2] = cells of a triple-negative basal-like breast cancer xenograft; conditions: 10 µM; 72 h
WHIM2 [3] = cells of a triple-negative basal-like breast cancer xenograft; conditions: 10 µM; 72 h
WHIM30 [4] = cells of a triple-negative basal-like breast cancer xenograft; conditions: 10 µM; 72 h
HCI01 [5] = conditions: 1 µM; 72 h
UCD52 [6] = conditions: 1 µM; 72 h
WHIM2 [7] = conditions: 1 µM; 72 h
WHIM30 [8] = conditions: 1 µM; 72 h

SMILES	cell viability (HCI01 [1])	cell viability (HCI03)	cell viability (HCI09)	cell viability (HCI11)	cell viability (HCI13)	cell viability (HCI16)	cell viability (UCD52 [2])	cell viability (WHIM2 [3])	cell viability (WHIM30 [4])	cell viability (HCI01 [5])	cell viability (UCD52 [6])	cell viability (WHIM2 [7])	cell viability (WHIM30 [8])
O=P1(N(CCCl)CCCl)NCCCO1 (configuration not stated) [Cyclophosphamide]	107 ± 4.7	98	104.9 ± 0.44	88.5	112 ± 5.9	80.3	99.09 ± 0.21	79.86 ± 0.25	115 ± 14				
CC(=O)O[C@@]12CO[C@@H]1C[C@@H](O)[C@@]1(C)C(=O)[C@@H](O)C3=C(C)[C@@H](O)C[C@@](O)([C@@H](OC(=O)c4ccccc4)[C@H]21)C3(C)C [10-DAB (10-Deacetylbaccatin)]	138 ± 19	107	99.3 ± 2.1	108	97.8 ± 2.6	126	79.2 ± 2.9	84.7 ± 18	126 ± 7.2				
CC1CNCCc2ccc(Cl)cc21.Cl (configuration not stated) [Lorcaserin HCl]	96.6 ± 5.8	110	100 ± 5.7	81.3	94.9 ± 12	106	90.3 ± 3.9	82.89 ± 0.73	111.3 ± 0.19				
Cc1cc(C(C#N)c2ccc(Cl)cc2)c(Cl)cc1NC(=O)c1cc(I)cc(I)c1[O-].[Na+] (configuration not stated) [Closantel Sodium]	34.4 ± 1.9	114	17.978 ± 0.0048	93.2	35.4 ± 2.9	96.3	68.1 ± 7.7	44.6 ± 10	52.7 ± 0.69	93.1	90.9	106	88.2
OC(c1ccccc1)(c1ccccc1)C1CCNCC1 [Azacyclonol]	98.1 ± 19	137	84.5 ± 38	93.8	79 ± 10	110	95.8 ± 10	109 ± 34	113 ± 2.1				
CCNCC.O=S(=O)(O)c1cc(O)ccc1O [Ethamsylate]	162 ± 90	124	99.4 ± 7	98	97.8 ± 10	126	109 ± 13	92.2 ± 12	103 ± 4.7				
COc1ccc(C(=O)N2CCCC2=O)cc1 [Aniracetam]	102 ± 2	107	147 ± 79	104	139 ± 1.5	95.4	96 ± 7.3	94.8 ± 14	86.1 ± 6.5				
CN1c2ccccc2C(NCCCCCCC(=O)[O-])c2ccc(Cl)cc2S1(=O)=O.[Na+] (configuration not stated) [Tianeptine sodium]	132 ± 22	134	95.1 ± 10	122	95.95 ± 0.8	120	122 ± 4.6	85.3 ± 8	142.2 ± 0.38				
CC(O)(CS(=O)(=O)c1ccc(F)cc1)C(=O)Nc1ccc(C#N)c(C(F)(F)F)c1 (configuration not stated) [Bicalutamide]	108 ± 8.9	113	90.6 ± 13	90.2	127 ± 3.6	108	89.7 ± 11	90.2 ± 6.4	108 ± 3.1				
CCCCCCCCCCCC[N+](C)(C)CCOc1ccccc1.[Br-] [Domiphen Bromide]	34.9 ± 13	48.7	24.1 ± 1.5	50.1	41.3 ± 10	46.4	27.6 ± 1.8	44 ± 14	28.4 ± 4.7	88.5	80.4	81.7	57.1
CCCCCCCCCCCCCCCC[N+](C)(C)C.[Br-] [Cetrimonium Bromide (CTAB)]	44.3 ± 15	56.5	21.7 ± 7.3	72	26.9 ± 2	69.1	37.5 ± 1.9	42.4 ± 8.1	35.6 ± 1.7	87.8	75.6	74.2	49.2
Cn1cc(C2=C(c3cn(C4CCN(Cc5ccccn5)CC4)c4ccccc34)C(=O)NC2=O)c2ccccc21	94 ± 30	95.8	72.7 ± 44	82.3	72.1 ± 9.6	99.5	49 ± 7.5	107 ± 18	119 ± 5.6				
CC(C)N(CCNC(=O)CN1CCCC1=O)C(C)C [Pramiracetam]	85.1 ± 58	155	101 ± 9.4	110	120 ± 2.3	129	108 ± 2.9	119 ± 11					
O=c1[nH]c2ccccc2n1C1CCN(CCCC(c2ccc(F)cc2)c2ccc(F)cc2)CC1 [Pimozide]	103 ± 21	104	48.1 ± 31	70.4	69.39 ± 0.41	103	86.7 ± 16	103 ± 24	93.69 ± 0.39				
CNCC(=O)c1ccc(O)c(O)c1.Cl [Adrenalone HCl]	111 ± 21	116	104 ± 15	107	88.5 ± 7.3	152	99.9 ± 5.5	87.8 ± 1.7	106 ± 7.2				
C[N+](C)(C)CCCCCCCCCC[N+](C)(C)C.[Br-].[Br-] [Decamethonium Bromide]	110 ± 4.6	120	100 ± 6.9	102	105 ± 1.9	105	78.9 ± 6.2	89.8 ± 8.7	101 ± 10				
CCCC[N+]1(C)[C@@H]2C[C@@H](OC(=O)[C@H](CO)c3ccccc3)C[C@H]1[C@@H]1O[C@@H]12 (some centres not stated) [Scopolamine butylbromide]	105 ± 5.4	116	88.8 ± 19	97.3	97.4 ± 2.5	119	100.7 ± 0.64	137 ± 14	133 ± 4.2				
CCCCCCCCCCCCCCCC[n+]1ccccc1.[Cl-] [Cetylpyridinium Chloride]	32.9 ± 12	44.4	16.9 ± 3.2	53.1	25 ± 4.5	42.1	24.2 ± 1.9	36.7 ± 13	28.1 ± 0.9	92.7	67.6	63.4	52.8
